FBPA Giardia inh = blocks Giardia fructose-bisphosphate aldolase activity | purified Giardia FBPA | 290,000 tested, 0.71% active | A8B2U2 | AID 2451 | Potency, µM (titrated, usually from 59.6 µM), for the others: at the top dose activity, negative = inhibition, hits mostly inhibitors; note: nearly all actives have a fitted effect of over 55% in size
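40 nM FBPA preincubated 10 min at RT with compound (up to 57.5 uM final), then substrate plus GAPDH/TPI/NAD/arsenate coupling and diaphorase/resazurin added. Fluorescence read after 20 min at RT, 525/598 nm.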
Tb PYK inh = blocks Trypanosoma brucei pyruvate kinase; 410,000 tested, 0.12% active; TbPYK enzyme, Kinase-Glo Plus ATP luminescence, 45 min; AID 624173; Q57TT1; Potency, µM (top dose mostly 76.8 µM), for inactives: at the top dose activity, negative = inhibition, actives largely listed as inhibitors; note: nearly all actives have a fitted effect of over 50% in size
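TbPYK + substrate in 50 mM TEA pH 7.2, 100 mM KCl, 10 mM MgCl2, 0.05% BSA, 0.01% Tween-20; cpd pinned; ADP 130 uM final; 45 min RT; Kinase-Glo Plus 10 min; luminescence endpoint.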
LmPK inh = LmPK (Leishmania mexicana) enzyme inhibition | Potency, µM (doses to about 57.5 µM), without a hit: top-dose activity change, negative = inhibition, hits mostly inhibitors | purified LmPK, Kinase-Glo ATP luminescence, 1 h | Q27686 | 290,000 tested, 0.37% active
Target sequence (Q27686 whole entry, looked up): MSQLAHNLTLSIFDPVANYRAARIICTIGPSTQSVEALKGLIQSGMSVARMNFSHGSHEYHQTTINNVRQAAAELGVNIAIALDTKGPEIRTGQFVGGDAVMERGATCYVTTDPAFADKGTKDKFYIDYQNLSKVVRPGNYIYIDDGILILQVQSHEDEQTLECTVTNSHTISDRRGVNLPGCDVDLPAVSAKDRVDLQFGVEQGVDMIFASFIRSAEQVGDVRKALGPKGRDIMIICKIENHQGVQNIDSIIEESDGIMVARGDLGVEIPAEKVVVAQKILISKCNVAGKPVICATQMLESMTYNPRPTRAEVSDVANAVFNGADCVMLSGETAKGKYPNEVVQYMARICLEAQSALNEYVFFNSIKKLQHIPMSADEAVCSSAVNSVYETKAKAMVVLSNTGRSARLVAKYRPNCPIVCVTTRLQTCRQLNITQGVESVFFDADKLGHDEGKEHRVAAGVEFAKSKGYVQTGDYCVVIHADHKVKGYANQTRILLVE
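0.1 nM LmPK, 0.5 mM PEP, 0.1 mM ADP; 50 mM imidazole pH 7.2, 7 mM MgCl2, 50 mM KCl; 1 h RT. Kinase-Glo luminescence readout, normalized to no-enzyme (full inhibition) and uninhibited wells.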
RE007 growth inh = less growth of the S. pombe RE007 Vpr strain. S. pombe RE007 Vpr strain, BacTiter-Glo ATP luminescence, 24 h. Potency, µM (top dose mostly 92.2 µM), without a hit: at the highest dose activity change, negative = less growth, most hits filed as inhibitors. 360,000 tested, 0.21% active. AID 651644; active = well fitted falling curve with a large enough effect; inconclusive = small, poorly fitted or top-dose-only effect; inactive = no such curve, though single readings can be large or run the other way; note: nearly all actives have a fitted effect of over 50% in size
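Fission yeast strain RE007, carrying one chromosomally integrated HIV-1 vpr copy, was seeded at OD 0.01 in PMG+AL medium with 23 nL pinned compound. After 24 h at 30 °C and 99% humidity, viability was read by BacTiter-Glo luminescence.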
Sm TGR block = inhibitors of Schistosoma mansoni thioredoxin glutathione reductase; purified TGR, DTNB reduction, TNB absorbance 405 nm; Potency, µM (doses to about 114 µM), inactives show at the highest dose activity change, negative = inhibition, actives largely listed as inhibitors; 360,000 tested, 3% active; note: nearly all actives have a fitted effect of over 60% in size
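First, TGR (20 nM dispensed) and NADPH were mixed with compound. Second, a 15 min room-temperature incubation followed. Third, further NADPH and then DTNB were added to start the reaction. Finally, TNB absorbance was monitored kinetically.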
* hit, by the source's call; [ ] = another dose, or the depositor's remark. Sampled rows, rich in hits. Any-hit rate of the full collection: about 3.3%. Unless noted, calls come from the whole dose curve; as a rule, active = well fitted curve in the direction sought with a large enough effect; inconclusive = small, poorly fitted or top-dose-only effect, or another doubt; inactive = no such curve, though single readings can be large; an effect the other way counts as inactive or inconclusive. % is set by controls: 0 for no effect and ±100 for the full control effect; potency is the fitted concentration of half-maximal effect.

Results for Cc1cccc2c(=O)c(-c3ccc4c(c3)OCO4)c(NC(=O)c3ccco3)oc12 ?
Tb PYK inh: -7%; LmPK inh: 6%; RE007 growth inh: -2%; Sm TGR block: -11%

What do the screens show for `O=C(NCCCO)/C(=C\c1ccco1)NC(=O)c1ccc(Br)o1`?
FBPA Giardia inh: -22%; Tb PYK inh: 4%; LmPK inh: 1%; RE007 growth inh: -11%; Sm TGR block: inconclusive

What do the screens show for `c1ccc(-c2cc(N3CCCCCC3)n[nH]2)cc1`?
FBPA Giardia inh: -26%; Tb PYK inh: inconclusive; LmPK inh: -2%; RE007 growth inh: -25%; Sm TGR block: -1%

How did O=[N+]([O-])c1ccc(/C=C2\CCC(C3=CCCC3)=C2N2CCOCC2)cc1 do in these assays?
FBPA Giardia inh: -24%; Tb PYK inh: -17%; LmPK inh: -6%; RE007 growth inh: inconclusive; Sm TGR block: 32µM*

How did COc1ccc(NC(=O)C2(C)CCN2CCOc2ccc(C)cc2)cc1OC (stereo unspecified) do in these assays?
Tb PYK inh: 4%; RE007 growth inh: -9%[18.4 µM]

How did Cc1ccc(NS(=O)(=O)c2cc(NC(=O)C(C)Oc3ccccc3)ccc2C)c(C)c1 (stereo unspecified) do in these assays?
FBPA Giardia inh: 2%; Tb PYK inh: -16%; LmPK inh: 2%; RE007 growth inh: 1%; Sm TGR block: -11%

Results for Cn1c(-c2ccc(C(C)(C)C)cc2)n[nH]c1=S ?
FBPA Giardia inh: 3%; Tb PYK inh: inconclusive; LmPK inh: -23%; RE007 growth inh: -22%; Sm TGR block: 2%

Results for CCOC(=O)c1c(C)oc2c1c(C(c1ccccc1)N1CCOCC1)c(O)c1ccccc12 (stereo unspecified) ?
FBPA Giardia inh: inconclusive; Tb PYK inh: 2%; LmPK inh: 4%; RE007 growth inh: inconclusive; Sm TGR block: 10µM*

What do the screens show for `O=C1S/C(=C\c2ccc(N3CCOCC3)o2)C(=O)N1Cc1c(F)cccc1Cl`?
FBPA Giardia inh: inconclusive; Tb PYK inh: 25µM*; LmPK inh: 1%; RE007 growth inh: -19%; Sm TGR block: 2.8µM*

Results for O=C(CN1C(=O)NC2(CCCCC2)C1=O)N1CCN(S(=O)(=O)c2ccc(Cl)s2)CC1 ?
Tb PYK inh: -3%; RE007 growth inh: -1%; Sm TGR block: -2%

What do the screens show for `COC(=O)C1=C(c2ccc(C(C)=O)cc2)C[C@@H]2CC[C@H]1N2C(=O)NC(C)C`?
Tb PYK inh: 0%; RE007 growth inh: -1%; Sm TGR block: 35µM*

What do the screens show for `Cc1ccc(CN2C(=O)N/C(=C/c3ccc(-c4ccc(C(=O)O)cc4)o3)C2=O)cc1`?
FBPA Giardia inh: 3%; Tb PYK inh: 1%; LmPK inh: 6%; RE007 growth inh: 8%; Sm TGR block: inconclusive

What do the screens show for `O=C(/C=C/c1ccco1)NCC1(c2ccccc2)CCCC1`?
FBPA Giardia inh: -14%; Tb PYK inh: -10%; LmPK inh: -2%; RE007 growth inh: 53%; Sm TGR block: 7.9µM*

How did Cn1nc([N+](=O)[O-])c(C(C#N)c2nc3ccccc3n2C)c(Cl)c1=O (stereo unspecified) do in these assays?
FBPA Giardia inh: 8%; Tb PYK inh: -17%; LmPK inh: -4%; RE007 growth inh: -5%; Sm TGR block: 32µM*

What do the screens show for `CCCCn1c(SCC(=O)NC(=O)NCc2ccco2)nc2cc(S(N)(=O)=O)ccc21`?
FBPA Giardia inh: -3%; Tb PYK inh: 2%; LmPK inh: 19%; RE007 growth inh: -2%; Sm TGR block: -18%[11.4 µM]

What do the screens show for `CCCc1cc(Nc2c(C)n(C)n(-c3ccccc3)c2=O)n2c(nc3ccccc32)c1C#N`?
FBPA Giardia inh: -29%; Tb PYK inh: 4%; LmPK inh: 1%; RE007 growth inh: -3%; Sm TGR block: 14µM*

What do the screens show for `NC(=O)C1CCN(CCS(=O)(=O)c2ccc(Cl)cc2)CC1`?
FBPA Giardia inh: 5%; Tb PYK inh: 1%; LmPK inh: 0%; RE007 growth inh: -6%; Sm TGR block: 45µM*

What do the screens show for `O=C1CC(c2ccco2)CC2=C1C1c3ccccc3C(=O)N1c1ccccc1N2` (stereo unspecified)?
FBPA Giardia inh: 4%; Tb PYK inh: 1%; LmPK inh: 6%; RE007 growth inh: 2%; Sm TGR block: 35µM*

How did CC(C)[C@@H](N)C(=O)NCC1CCC(C(=O)N[C@@H](Cc2ccccc2)C(=O)O)CC1 (stereo partly specified) do in these assays?
FBPA Giardia inh: -8%; Tb PYK inh: -7%; LmPK inh: 2%; RE007 growth inh: 0%; Sm TGR block: -5%

Results for CN(C)S(=O)(=O)c1ccc(C(=O)NCCN2C(=O)S/C(=C\c3cccnc3)C2=O)cc1 ?
FBPA Giardia inh: -10%; Tb PYK inh: -14%; LmPK inh: -1%; RE007 growth inh: -6%; Sm TGR block: -17%

Results for Cc1[nH][nH]c(=O)c1C(c1ccc(-c2ccc(F)cc2)o1)c1c(C)[nH][nH]c1=O ?
FBPA Giardia inh: inconclusive; Tb PYK inh: -16%; LmPK inh: 2%; RE007 growth inh: -12%; Sm TGR block: 32µM*

Results for COc1ccc(NC2CC(=O)N(c3cccc(C)c3)C2=O)cc1 (stereo unspecified) ?
FBPA Giardia inh: inconclusive; Tb PYK inh: -1%; LmPK inh: 5%; RE007 growth inh: -19%; Sm TGR block: 35µM*

What do the screens show for `O=C(/C=C/NCC(=O)c1ccccc1)c1ccc(Br)cc1`?
FBPA Giardia inh: -1%; Tb PYK inh: 0%; LmPK inh: 4%; RE007 growth inh: -7%; Sm TGR block: 20µM*

Results for C/C(=N/NC(=O)CSCc1ccc(Cl)cc1)c1cccc(NC(=O)c2ccccc2)c1 ?
FBPA Giardia inh: 7%; Tb PYK inh: -4%; LmPK inh: 1%; RE007 growth inh: 7%; Sm TGR block: -2%

What do the screens show for `O=C(NC(=S)Nc1ccccc1Br)C1CCCC1`?
Tb PYK inh: -5%; LmPK inh: 0%; RE007 growth inh: inconclusive; Sm TGR block: 13µM*

How did O=C1C2C3C=CC(O3)C2C(=O)N1CC(O)c1ccccc1 (stereo unspecified) do in these assays?
FBPA Giardia inh: 3%; Tb PYK inh: -3%; LmPK inh: 3%; RE007 growth inh: -15%; Sm TGR block: 11µM*

How did COc1ccc(NC(=O)CSc2ccc(-c3ccco3)nn2)cc1OC do in these assays?
Tb PYK inh: -5%; LmPK inh: 5%; RE007 growth inh: -16%; Sm TGR block: 45µM*

Results for COCc1ccc(C(=O)N2CCCC(C(=O)c3ccc(Cl)cc3C)C2)o1 (stereo unspecified) ?
Tb PYK inh: 0%; LmPK inh: -6%; RE007 growth inh: -4%; Sm TGR block: 32µM*

How did Cc1cc(C(=O)COC(=O)c2cccnc2Cl)c(C)n1CC1CCCO1 (stereo unspecified) do in these assays?
FBPA Giardia inh: 0%; Tb PYK inh: -23%; LmPK inh: 25µM*; RE007 growth inh: -24%; Sm TGR block: 2%

What do the screens show for `C[C@@](N)(Cc1ccc(O)c(O)c1)C(=O)O`?
FBPA Giardia inh: 22µM*

Screening results as filed in PubChem BioAssay.
